Compound activity from PubChem BioAssay.
Tb PYK inh: T. brucei pyruvate kinase inhibition. Q57TT1. TbPYK enzyme, Kinase-Glo Plus ATP luminescence, 45 min. Potency, µM (series often up to 76.8 µM), inactives show at the highest dose activity, negative = inhibition, most hits filed as inhibitors. 410,000 compounds, 0.12% hits. AID 624173; also: potency is read from the fitted curve at half-maximal effect; % is scaled to controls: 0 for no effect and ±100 for the full control effect; nearly all actives have a fitted effect of over 50% in size
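T. brucei PYK with substrate was exposed to pin-transferred compounds across a concentration series, then started with 130 uM ADP (final). After 45 min at room temperature, Kinase-Glo Plus luminescence was read, normalized and curve-fitted.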
SARS PLP yeast: inhibitors of SARS-CoV papain-like protease in yeast. Potency, µM (top dose mostly 32.9 µM), inactives show at the top dose activity, positive = growth rescue, most hits filed as activators. AID 485353. 330,000 compounds, 0.19% hits. S. cerevisiae expressing SARS-CoV PLpro, growth rescue; calls by dose curve; also: potency is read from the fitted curve at half-maximal effect; 0% is about no effect; nearly all actives have a fitted effect of over 55% in size
Shiga inhibitor: inhibitors of Shiga toxin in Vero cells; Vero cells, Shiga toxin protein synthesis inhibition reporter; inhibition, % at 38.7 µM; 290,000 compounds, 9.2% hits; AID 2315; in the data active = inhibition mostly above about 28%, no sharp cut-off; inactive = mostly below about 43%; also: 0% is about no effect
NS1 function inh: blocks influenza NS1 protein function | Potency, µM (doses to about 46.1 µM), without a hit: at the top dose activity, positive = more growth | 270,000 compounds, 0.4% hits; calls by dose curve; also: potency is read from the fitted curve at half-maximal effect; actives are rising curves; nearly all actives have a fitted effect of over 50% in size
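Compounds were scored for reversing the slow growth caused by influenza A NS1 in S. cerevisiae, measured by optical density at 600 nm. Assay medium contained 2% galactose at pH 6.0; NS1-free yeast of the same strain were the positive control.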
LmPK inh: blocks Leishmania mexicana pyruvate kinase activity. 290,000 compounds, 0.37% hits. AID 1721. Potency, µM (top dose mostly 57.5 µM), inactives show top-dose activity change, negative = inhibition, hits mostly inhibitors. Q27686. purified LmPK, Kinase-Glo ATP luminescence, 1 h; also: potency is read from the fitted curve at half-maximal effect; % is scaled to controls: 0 for no effect and ±100 for the full control effect
Target sequence (Q27686 whole entry, looked up): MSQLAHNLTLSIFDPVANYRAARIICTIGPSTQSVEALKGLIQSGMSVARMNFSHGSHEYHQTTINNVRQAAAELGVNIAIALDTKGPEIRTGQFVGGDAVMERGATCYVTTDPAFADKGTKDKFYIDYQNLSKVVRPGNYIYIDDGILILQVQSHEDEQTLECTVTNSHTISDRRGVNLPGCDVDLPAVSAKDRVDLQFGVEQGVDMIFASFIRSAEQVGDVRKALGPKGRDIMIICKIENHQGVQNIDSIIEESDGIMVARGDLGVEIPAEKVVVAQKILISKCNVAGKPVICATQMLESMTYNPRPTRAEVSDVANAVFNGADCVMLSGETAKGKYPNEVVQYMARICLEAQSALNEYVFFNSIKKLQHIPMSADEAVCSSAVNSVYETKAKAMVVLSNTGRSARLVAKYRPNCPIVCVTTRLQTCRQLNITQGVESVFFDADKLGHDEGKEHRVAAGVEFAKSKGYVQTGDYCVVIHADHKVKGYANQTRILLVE
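Purified LmPK (0.1 nM) with 0.5 mM PEP and 0.1 mM ADP in imidazole buffer pH 7.2 with MgCl2/KCl, 1 h at room temperature. ATP formed was read by luciferase luminescence and normalized to no-enzyme and uninhibited controls.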
CHX counter: counter-screen for Shiga toxin inhibitors: cycloheximide protein synthesis inhibition; cell reporter, cycloheximide protein synthesis inhibition counterscreen; max response, %; 300,000 compounds, 12% hits; AID 2314; in the data active = max response mostly above about 13%, no sharp cut-off; inactive = mostly below about 14%; also: read at 38.3 µM for the half of the compounds with a filed dose; 0% is about no effect
Numbers without * were called inactive; ? = inconclusive; · = no result shown; + = active, no number; [ ] = dose if it differs, or a comment. Only a selection was taken, and hits are over-represented in it overall. Unless noted, calls follow the shape of the dose curve; as a rule, active = well fitted curve in the direction sought with a large enough effect; inconclusive = small, poorly fitted or top-dose-only effect, or another doubt; inactive = no such curve, though single readings can be large; an effect the other way counts as inactive or inconclusive.

SMILES	Tb PYK inh	SARS PLP yeast	Shiga inhibitor	NS1 function inh	LmPK inh	CHX counter
Cc1cc(Cl)cc2sc(NC(=O)C3CC3)nc12	-3%	3%	15	-1%	2%	11*
Cc1ccc(C(=O)N/N=C\c2cccc(OC(=O)c3cccc(F)c3)c2)cn1	-5%	-1%	43*	-2%	10%	20*
Brc1cc2c(cc1C1OCCCO1)OCO2	-4%	·	·	·	·	·
O=[N+]([O-])c1ccc2c(c1)nc1n2CCN(C2CCCCC2)C1	-27%	0%	49*	3%	0%	37*
COc1ccc(C)cc1NC(=O)CSc1ccc(-c2ccccn2)nn1	-7%	-16%	20	-126%	-2%	11*
CC(C)(C)n1cnc2cc(NC(=O)c3cccs3)ccc21	-8%	1%	104*	-4%	-5%	34*
O=C(CSc1nc2ccccc2o1)c1ccccc1	-4%	12%	+	-5%	1%	47*
N#C/C(=C\Nc1ccc2c(c1)OCCO2)C(=O)NCc1ccco1	-4%	0%	32*	-3%	1%	20
O=C(CSc1nc2[nH]ncc2c(=O)[nH]1)Nc1ccc(Cl)cc1	-6%	-9%	·	·	·	·
O=c1c2ccccc2nnn1CSc1nc2ccccc2[nH]1	0%	18%	77*	1%	-5%	43*
O=C1CN(C(=O)CSc2nnc3ccccn23)c2ccccc2N1	-22%	-5%	6	2%	-3%	-4
Cc1cc(C)nc(NC(=S)NC(=O)c2ccccc2)n1	-5%	2%	18	23%	1%	2
CC(C)CNC(=S)NC(=O)c1ccc(Cl)cc1Cl	1%	?	54*	-12%	2%	43*
O=C(CSc1nc2ccccc2[nH]1)N/N=C/c1ccco1	-1%	1%	62*	-10%	-13%	24*
COc1cc(-c2nc3ccccn3c2/N=C/c2cc(OC)c(O)cc2Cl)ccc1O	-9%	-9%	22*	·	6%	30*
Cc1ccc(OCCCN2C(=O)C(=O)c3cc(C)ccc32)cc1	6%	-1%	-7	-4%	6%	-1
Cc1ccc(CCNC(=O)c2cc3c(=O)n(C)c4ccccc4c3n2C)cc1	3%	·	·	·	·	·
O=C(Nc1nc2c(Cl)c(Cl)ccc2s1)C1CC1	-1%	1%	28*	-21%	0%	25*
O=C(NC(=S)N1CCN(c2ccc(O)cc2)CC1)c1ccco1	-17%	-3%	·	·	·	·
Cc1ccccc1OCC(=O)Nc1ccccc1-c1ccccc1NC(=O)COc1ccccc1C	-19%	5%	-4	-17%	2%	-5
S=c1[nH]nc(COc2ccc(Cl)cc2)n1-c1ccccc1	8.9µM*	-4%	·	30%	?	-4
CCCCn1nnc(NC(=O)c2ccc(-c3ccccc3[N+](=O)[O-])o2)n1	7%	-1%	49*	-6%	-2%	27*
O=C(CSc1ncnc2c1cnn2-c1ccccc1)Nc1ccccc1	9%	-1%	-6	-16%	0%	-3
COc1cccc(OCCSc2nc3ccccc3n2CC(=O)N2CCOCC2)c1	1%	·	·	·	·	·
CCc1ccc(NC(=S)Nc2cccc3cnccc23)cc1	-4%	-13%	65*	·	3%	36*
SMILES	Tb PYK inh	SARS PLP yeast	Shiga inhibitor	NS1 function inh	LmPK inh	CHX counter
Cc1cc(=O)oc2cc(NC(=O)CCOc3ccccc3)ccc12	0%	2%	32*	-4%	-5%	19*
CCOC(=O)c1nc2ccccc2c(=O)[nH]1	-2%	-4%	54*	-3%	-1%	37*
COc1ccc(CCNC(=O)CCNC(=O)c2ccc(Cl)cc2)cc1OC	-9%	-25%	1	5%	-2%	-4
Cc1ccc2c(c1)N(C(=O)CCC(=O)NCc1cccs1)CCO2	0%	·	·	·	·	·
CN(C)S(=O)(=O)N1CCCC(C(=O)c2ccc(-c3ccccc3)c(F)c2)C1 (centres undefined)	2%	-2%	35*	-10%	12%	15*
CCNC(=O)C1CCCN(Cc2ccc(OCc3ccccc3)cc2)CC1 (centres undefined)	0%	·	·	·	·	·
CCN(CC)c1ncnc2c1ncn2[C@H]1CN(Cc2ccc(OC)cc2)C[C@@H](CO)O1	3%	·	·	·	·	·
COc1ccc(CC(=O)NC2CC(=O)N(c3cccc(F)c3)C2)cc1 (centres undefined)	3%	·	·	·	·	·
CC(C)C(=O)Nc1ccc(C(=O)c2ccccc2)cc1	2%	-11%	57*	?	-1%	50*
COCCNC(=O)C1(C)CCCN(Cc2cc(-c3ccccc3)n(C)n2)C1 (centres undefined)	4%	·	·	·	·	·
Cc1ccc(SCCC(=O)N2CCCC2)cc1	-3%	-3%	86*	-3%	-6%	43*
COC(=O)N/N=C/c1ccc(-c2ccccc2Cl)o1	-3%	-7%	41*	-47%	0%	41*
CCNC(=S)N/N=C(\C)c1ccc2c(c1)OCCO2	-15%	28%	49*	-23%	1%	-3
Cc1cccc(NC(=O)CS(=O)(=O)c2nc(-c3ccccc3)cn2-c2cccc(Cl)c2)c1C	0%	·	·	·	·	·
O=C(COC(=O)c1ccccc1)c1ccc(Br)cc1	-4%	10%	115*	-1%	?	47*
CC(C)Nc1nc(Nc2ccc(C#N)cc2)c2sccc2n1	0%	·	·	·	·	·
CCCCCCC(=O)N1CCCC(c2nc(-c3cccc(OC)c3)no2)C1 (centres undefined)	0%	-1%	14	-58%	5%	-2
O=C(CSc1nnc(NC(=O)c2ccco2)s1)Nc1ccc(F)cc1F	-5%	-6%	-8	8%	-7%	-5
CCCCCSc1cc(OC)c(CCN(C)C)cc1OC	-8%	2%	4	9%	-1%	20*
CCCc1nnc(NC(=O)Nc2ccc(OC)cc2)s1	-1%	-2%	39	-6%	6%	24*
CCN(C(=O)[C@@H]1CCCN1C(=O)c1cccs1)c1nc2cc(Cl)ccc2s1	1%	-1%	9	16%	0%	18*
CCCC(=O)N(Cc1cc(=O)[nH]c2ccccc12)c1ccccc1C	-4%	1%	-2	-1%	-9%	-5
O=C(Nc1nccs1)c1ccc(-c2ccccc2Cl)o1	-6%	-18%	76*	3%	-4%	44*
Cc1cc(C)n(C(C)CC(=O)Nc2cccc(C#N)c2)n1 (centres undefined)	5%	·	·	·	·	·
COC(=O)c1c(C)[nH]c(C(=O)/C=C/c2cccc(Cl)c2)c1C	-7%	5%	62*	2%	-1%	39*
Oc1ccc(N=Nc2c(O)ccc3ccccc23)cc1	-5%	-26%	-36	-36%	-18%	32*
CCC1=NN(C(=O)c2ccc(Cl)cc2)C(O)(c2ccccc2)C1 (centres undefined)	6%	1%	17	-15%	4%	12
CSc1ncc(C(C)=O)c(C)n1	10%	0%	7	·	2%	-1
